GLD-1 RNA inh: GLD-1-TGE RNA interaction inhibition (C. elegans) | Q17339 | purified GLD-1 + fluorescein TGE RNA, fluorescence polarization | inhibition, % at 5.96 µM | hit rate 0.44% among 320,000 | AID 2280;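 active = percent inhibition above a per-plate cutoff, the plate mean of test compounds plus 3 SD, cut at about 30% in these data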;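 also: 0% = DMSO wells with GLD-1 and probe and 100% = wells lacking GLD-1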
Mcl-1 Bim block: human Bim-Mcl-1 interaction inhibition; Bead-based flow cytometry, Bim peptide-Mcl-1 binding; inhibition, % at 10 µM; hit rate 0.1% among 190,000; in the data active = inhibition above about 40%;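 also: 0% = no compound tracer wells and 100% = peptide blocker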
Target sequence (Q07820 whole entry, looked up): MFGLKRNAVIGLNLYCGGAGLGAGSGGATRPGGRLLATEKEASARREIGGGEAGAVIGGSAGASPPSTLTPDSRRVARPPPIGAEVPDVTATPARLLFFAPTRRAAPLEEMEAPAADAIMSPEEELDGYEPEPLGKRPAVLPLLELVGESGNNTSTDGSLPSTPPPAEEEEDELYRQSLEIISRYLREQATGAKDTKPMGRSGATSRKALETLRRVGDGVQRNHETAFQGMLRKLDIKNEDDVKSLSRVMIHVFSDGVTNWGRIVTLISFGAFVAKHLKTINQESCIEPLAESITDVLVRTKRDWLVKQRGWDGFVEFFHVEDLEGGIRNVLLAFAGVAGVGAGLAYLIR
Mcl1 Noxa PPI: disrupts binding of human Mcl-1 to Noxa peptide; inhibition, % at 21.7 µM; Q07820; hit rate 1.5% among 220,000; TR-FRET Mcl-1/Noxa peptide binding, 2 h; AID 1022;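 active = compounds that cut the protein-peptide binding signal by more than 50% relative to plate controls in a single-dose test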;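 also: His-tagged Mcl-1 with rhodamine Noxa BH3 peptide and terbium anti-His antibody; 0% = Mcl-1 plus Noxa peptide wells and 100% = peptide-only wells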
Mcl1-Bid inh: Mcl-1/Bid interaction inhibition. TR-FRET Mcl-1/Bid-Dy647 peptide binding, 1536-well. inhibition, % at 21.7 µM. hit rate 0.97% among 220,000;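 active = compounds that cut the binding signal by more than half at the single screening dose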;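 also: His-tagged Mcl-1 with europium anti-His antibody binding Bid BH3 peptide; 0% = Mcl-1 plus peptide wells and 100% = peptide-only wells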
MCL1-BIM inh: MCL1-BIM-BH3 interaction inhibition (human); GST-MCL1 / FITC-Bim-BH3 fluorescence polarization; inhibition, % at 10.9 µM; hit rate 0.68% among 320,000; AID 2057;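 active = inhibition above the mean inhibition of all tested compounds plus 3 SD, set per campaign, cut at about 40% in these data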;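 also: 0% = DMSO wells and 100% = unlabeled Bim-BH3 peptide control; higher means more loss of mP so more displacement of Bim peptide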
BCLXL inh: blocks human Bcl-xL binding to Bim BH3 peptide | GST-Bcl-xL / FITC-Bim BH3 peptide fluorescence polarization | hit rate 0.7% among 320,000 | AID 2129 | inhibition, % at 10.9 µM;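 active = inhibition above the mean of all tested compounds plus 3 SD, cutoff set per campaign, cut at about 30% in these data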;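 also: 0% = DMSO wells and 100% = unlabeled Bim-BH3 peptide competitor; inhibitors lower millipolarization by displacing the labeled peptide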
* = called active by the depositor; x = no result given. Shown are actives, neighbours in structure and some others; about 2.3% of the full set was active somewhere.

SMILES	GLD-1 RNA inh	Mcl-1 Bim block	Mcl1 Noxa PPI	Mcl1-Bid inh	MCL1-BIM inh	BCLXL inh
CCC1CN(C(=O)N2CCC(C(=O)NCc3cc(OC)c(OC)c(OC)c3)CC2)c2ccccc2O1 (stereo unspecified)	3.7	x	x	x	-3.7	0.5
C/C=C\C(=O)Nc1cccc(C2=NOC3(C2)C[C@@H](C(N)=O)N(C(=O)c2ccccc2)C3)c1 (stereo partly specified)	-1.1	x	-9.0	-11.1	-4.3	-0.6
CC(=O)n1cc(Nc2ccc([N+](=O)[O-])cc2)c2ccccc21	-3.5	0.0	65.5*	20.3	9.0	5.4
COc1ccc(NC(=O)C(=O)c2cn(CC(=O)N3CCCC3)c3ccccc23)cc1	5.0	x	x	x	-6.2	-2.2
O=c1c2c3nc4ccccc4nc3n(Cc3ccccc3)c2ncn1Cc1ccco1	x	4.0	73.3*	1.8	x	x
Cc1ccc(Cn2c(SCC(=O)N/N=C/c3ccc(C)o3)nc3ccccc32)cc1	3.6	-2.0	23.2	52.2*	0.4	-0.4
N#C/C(=C/c1ccccc1OCc1ccc(F)cc1)c1ccc(C(=O)O)cc1	-5.1	x	x	x	-19.2	-10.0
Cc1ccc(C(C)(O)CS(=O)(=O)Cc2ccccc2Cl)cc1 (stereo unspecified)	3.4	x	x	x	5.5	3.1
Cc1ccc(C)n1-c1cc([N+](=O)[O-])ccc1-n1ccnc1	-7.5	x	18.2	-9.7	-1.1	3.4
CCc1ccc(N(CC(=O)N2CCCCCC2)S(C)(=O)=O)cc1	-0.6	x	x	x	8.8	2.5
COc1ccc(C(CC(=O)N2CCCC2)c2c(OC)cc(OC)c3ccc(=O)oc23)cc1 (stereo unspecified)	3.9	x	8.9	-11.9	2.8	5.7
Cc1cc(NS(=O)(=O)c2ccc(NC(=O)c3cc4cc(Br)ccc4oc3=O)cc2)no1	-4.8	-4.0	-10.7	57.1*	3.3	6.8
Nc1ccc2c3c(cccc13)CC2	-27.5	4.0	32.3	-114.8	14.4	38.4*
CCOc1cc(-c2cc(-c3ccc(C)cc3)nc(N)c2C#N)ccc1O	14.8	2.0	19.2	5.0	20.8	30.3*
CCOC(=O)c1c(N2C(=O)C=CC2=O)sc(C)c1C	5.6	-4.0	54.3*	35.8	21.3	3.4
CC1CCc2sc(C(=O)NN)cc2C1 (stereo unspecified)	72.0*	-5.0	2.6	-7.4	3.3	-0.8
Cc1ccc(C(=O)NC(=S)Nc2ccc(-c3ccc(CO)o3)cc2)cc1	0.2	-1.0	25.6	13.1	16.8	3.1
CCc1c(C)nc2nc(SCc3ccccc3)[nH]n2c1=O	0.8	x	x	x	8.2	4.3
CC(C)(C)OC(=O)N[C@@H](Cc1ccccc1)C(=O)N1CCC(C(=O)NCC(=O)O)CC1	1.2	x	x	x	-0.3	2.9
Cc1cc(Cl)ccc1N=c1ssnc1Cl	3.0	-1.0	24.6	-10.4	3.4	-10.3
COc1ccc(NCc2ccc([N+](=O)[O-])s2)c(OC)c1	-0.6	-1.0	53.0*	11.9	0.8	7.2
CNC(=O)CN(C1CCCCC1)S(=O)(=O)c1ccc(OC)c(Cl)c1	-1.5	0.0	-8.7	97.9*	-16.9	-10.5
CN=c1scc(C)n1/N=C/c1cc(Br)c(O)c(OC)c1	6.1	0.0	52.6*	-40.1	7.2	7.1
CC(C)C[C@H](NC(=O)OC(C)(C)C)C(=O)N[C@@H](CO)[C@H](O)[C@@H]1C[C@@H]1C(=O)N1CCCC1	9.2	x	x	x	6.2	2.8
O=C(COC(=O)c1ccc([N+](=O)[O-])s1)c1ccc[nH]1	2.9	x	x	x	x	x
SMILES	GLD-1 RNA inh	Mcl-1 Bim block	Mcl1 Noxa PPI	Mcl1-Bid inh	MCL1-BIM inh	BCLXL inh
COc1cc(/C=N/NC(=O)CN(Cc2ccccc2)S(=O)(=O)c2ccc3c(c2)OCCO3)ccc1O	-1.4	2.0	26.7	-19.7	2.2	4.9
O=C(NC1CCCCC1)c1cc(-c2ccccc2O)on1	0.8	x	x	x	6.5	7.0
CN(C)C(=O)c1cn(N(C)c2ncc(C(F)(F)F)cc2Cl)c(=O)c2ccccc12	-11.6	-3.0	30.9	61.1*	3.8	4.4
O=C(Nc1ccc2c(c1)OCO2)c1cnccn1	3.9	-1.0	2.2	-42.6	-3.1	0.2
O=C(COc1cccc2c1CCN(Cc1ccc(Br)cc1)C2=O)NCc1ccco1	5.4	6.0	16.5	95.3*	-1.2	4.2
Cc1cc(-c2nnc(SCC(=O)c3ccc4c(c3)OCCO4)o2)no1	5.3	-2.0	58.9*	-26.8	9.8	3.1
O=C(O)c1ccc(NC2=C/C(=N/S(=O)(=O)c3ccccc3)c3ccccc3C2=O)cc1	x	3.0	93.4*	-1.9	x	x

High-throughput results: PubChem BioAssay, several laboratories
